Sampled rows, rich in hits. Any-hit rate of the full collection: about 19%.
HT1080 IDH1KD tx: qHTS for induction of synthetic lethality in tumor cells producing 2HG: qHTS for the HT-1080-IDH1KD cell line | AID 686971, 2013 | HT-1080 IDH1 knockdown viability, ATP luminescence, 48 h | Potency, µM (series often up to 46.1 µM), without a hit: at the highest dose activity, negative = toxicity, hits mostly cytotoxic | 2% of 360,000 active;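 also: 0% = DMSO wells and -100% = cell-free medium wells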
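% activity derives from luminescence (CellTiter-Glo), normalised to DMSO and no-cell wells. HT-1080-IDH1KD cells, 750/well, had 48 h compound exposure at 37 °C.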
DT40 TDP1 no CPT: qHTS for Inhibitors of human tyrosyl-DNA phosphodiesterase 1 (TDP1): qHTS in cells in absence of CPT | Potency, µM (titrated, usually from 46.2 µM), for the others: at the top dose activity change, negative = growth inhibition, actives largely listed as inhibitors | DT40 Tdp1-/- hTDP1 cells, no CPT, ATP luminescence, 48 h | 15% of 420,000 active | AID 686978, 2013; also: nearly all actives have a fitted effect of over 55% in size
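Readout: luminescence from CellTiter-Glo after 30 min in the dark at RT. Cells: DT40 Tdp1-/- with stable hTDP1, 400/well. Exposure: compounds alone, ≥48 hr, 37 °C.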
HT1080-NT tox: qHTS for induction of synthetic lethality in tumor cells producing 2HG: qHTS for the HT-1080-NT fibrosarcoma cell line | HT-1080-NT fibrosarcoma viability, CellTiter-Glo ATP luminescence, 48 h | Potency, µM (series often up to 46.1 µM), without a hit: at the top dose activity, negative = less viability, actives largely listed as cytotoxic | 1.6% of 360,000 active | AID 686970, 2013;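 also: NT is the 2HG producing partner of a matched IDH1 knockdown line; 0% = DMSO-treated cells and -100% = media-only wells without cells; nearly all actives have a fitted effect of over 55% in size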
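Compounds were tested in concentration-response format on HT-1080-NT cells for 48 hours at 37 degrees C. Cell viability came from CellTiter-Glo luminescence; curves were classified by r2, response magnitude and activity.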
KB-V1 MDR tox: qHTS assay for MDR1-selective chemotherapeutics: Primary screen using the drug-selected MDR subline cells KB-V1; KB-V1 MDR cells viability, CellTiter-Glo, 72 h; Potency, µM (series often up to 46.1 µM), most hits filed as cytotoxic; 3.4% of 400,000 active; AID 1347076, 2019; also: nearly all actives have a fitted effect of over 60% in size
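KB-V1 MDR subline cells in DMEM (phenol-red free, 10% FBS) exposed to compounds in qHTS concentration series for 72 h at 37 degrees C. Viability read by CellTiter-Glo luminescence; concentration-effect curves fitted after normalization and correction.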
KB-3-1 cytotox: qHTS assay for MDR1-selective chemotherapeutics: Primary screen using the parental adenocarcinoma cell KB-3-1. KB-3-1 viability, CellTiter-Glo ATP luminescence, 72 h. Potency, µM (top dose mostly 46.1 µM), most hits filed as cytotoxic. 1.4% of 400,000 active. AID 1347075, 2019; also: nearly all actives have a fitted effect of over 60% in size
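Cytotoxicity measured as CellTiter-Glo luminescence after 72 h at 37 C. Compound titrations were pinned onto drug-naive KB-3-1 parental adenocarcinoma cells grown in DMEM with 10% FBS, and normalized data fitted to concentration-response curves.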
DT40 TDP1 CPT: qHTS for Inhibitors of human tyrosyl-DNA phosphodiesterase 1 (TDP1): qHTS in cells in presence of CPT | chicken DT40 Tdp1-/-;hTDP1 cells + 20 nM CPT, ATP luminescence, 48 h | Potency, µM (titrated, usually from 46.2 µM), for the others: at the highest dose activity change, negative = growth inhibition, usual class: inhibitors | 12% of 420,000 active; also: nearly all actives have a fitted effect of over 55% in size
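Chicken DT40 Tdp1-/- cells stably complemented with human TDP1 were seeded at 400 cells/well in medium containing 20 nM camptothecin, exposed to pin-transferred compounds, and grown at 37 °C for at least 48 hr. Viability was read as ATP luminescence.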
Starred values were filed as active, the others as inactive; i = inactive; ? = inconclusive; · = no result shown. Calls follow the shape of the dose curve; as a rule, active = well fitted curve in the direction sought with a large enough effect; inconclusive = small, poorly fitted or top-dose-only effect, or another doubt; inactive = no such curve, though single readings can be large; an effect the other way counts as inactive or inconclusive. Unless noted, % is scaled to controls: 0 for no effect and ±100 for the full control effect; potency is read from the fitted curve at half-maximal effect.

SMILES	HT1080 IDH1KD tx	DT40 TDP1 no CPT	HT1080-NT tox	KB-V1 MDR tox	KB-3-1 cytotox	DT40 TDP1 CPT
O=C(OCC(=O)N1CCOCC1)C(c1ccccc1)c1ccccc1	3.8%	3.8%	4.8%	20.6µM*	i	9.8%
CC1CCN(c2ccc(-c3cccc(NS(=O)(=O)c4cccs4)c3)nn2)CC1	·	-5.9%	·	i	i	-7.8%
CCOc1ccccc1NC(=O)CN(c1cc(C)cc(C)c1)S(=O)(=O)c1c(C)noc1C	-2.4%	-19.9%	14.9%	?	i	-2.6%
Cc1c(C(=O)NCc2cccc(Cl)c2)sc2nc3n(c(=O)c12)CCCC3	·	?	·	i	i	?
COc1ccc2[nH]c3c(c2c1)CCN1C(=O)C(CC(=O)NCCc2ccccn2)C[C@H](C(=O)N2CCOCC2)[C@@]31CCC1CCCC1 (some centres undefined)	1.6%	?	11.2%	i	i	?
Cc1ccc2c(c1)c(=O)c(C(=O)c1ccncc1)cn2CC(=O)Nc1c(C)cccc1C	·	-15.1%	·	·	·	-0.3%
O=C(O)CCc1cccc2ccccc12	·	-17.3%	·	i	i	0.2%
Cc1c(NC(=O)c2cc3ccccc3o2)c(=O)n(-c2ccccc2)n1C	14.2%	0.0%	13.6%	i	i	-0.8%
COc1cc2nc(CN3CCC(C(O)(c4ccccc4)c4ccccc4)CC3)[nH]c(=O)c2cc1OC	7.8%	18.4µM*	-19.1%	i	i	?
COc1cccc(-c2nc3ccc(C(=O)NC(C)Cc4cccnc4)cc3o2)c1 (centres undefined)	0.5%	?	3.3%	i	i	9.2µM*
COc1ccc(OC)c(NC(=O)C2(C)CCN2C(=O)CCC2CCCC2)c1 (centres undefined)	-14.5%	?	-2.1%	i	i	16.4µM*
N#CCCN(Cc1ccccc1)C(=S)NC(=O)c1ccccc1	1.12µM*	9.2µM*	1.26µM*	?	i	9.2µM*
CN(Cc1ccccc1)c1cc2c(c3c1ccn3C)C1CCC2C1 (centres undefined)	-16.9%	?	-10.1%	i	i	?
C=CC[C@@H](CC(=O)NCCO)C(=O)N[C@@H](COC(=O)[C@@H](CC=C)CC(=O)OC(C)(C)C)Cc1ccccc1	1.1%	-27.1%	12.3%	i	i	?
Cc1nn(C)c(Cl)c1CN1CCCC(CO)(Cc2cccc(Cl)c2)C1 (centres undefined)	-26.0%	14.6µM*	-7.8%	i	i	14.6µM*
CCCOc1ccc(C(=O)NNC(=S)NC(=O)c2ccccc2)cc1	?	16.4µM*	?	i	i	?
Cn1nccc1C(=O)Oc1cccc(/C=N/NC(=O)c2ccccc2O)c1	11.3%	-14.5%	2.6%	i	i	-8.2%
Cc1nc2c(-c3ccccc3)c(C)nn2c(C)c1CCC(=O)NC(C)c1ccccc1 (centres undefined)	·	?	·	i	i	-24.8%
CC1CCN(S(=O)(=O)c2ccc3c(ccc(=O)n3CC(=O)NCc3ccccc3Cl)c2)CC1	·	?	·	i	i	18.4µM*
O=C1[C@H]2[C@@H](C3CC3)N3C(=O)CN(Cc4ccccn4)C(=O)[C@@]3(Cc3ccccc3)[C@H]2C(=O)N1c1ccccc1	-1.4%	4.2%	4.6%	?	i	1.5%
Cc1cccc(C)c1NC(=O)CSc1nc2ccccc2c2nc(CCc3c(C)n[nH]c3C)nn12	·	-29.3%	·	i	i	-17.1%
COc1cccc2c1C(=O)c1c(O)c3c(c(O)c1C2=O)C[C@](O)(C(C)=O)C[C@H]3O[C@@H]1C[C@@H](N)[C@@H](O)[C@@H](C)O1	0.411µM*	0.092µM*	0.651µM*	i	?	0.103µM*
CCC(c1ccccc1)c1noc(CCN(CC)CC)n1 (centres undefined)	-9.0%	?	9.1%	i	i	?
O=C(COc1ccccc1)Nc1nnc(SCc2cc(=O)n3cc(Cl)ccc3n2)s1	·	1.2%	·	·	·	2.8%
COc1cccc(CNC(=O)c2cccnc2Sc2ccccc2)c1	-0.3%	11.5%	9.3%	?	i	-2.9%
SMILES	HT1080 IDH1KD tx	DT40 TDP1 no CPT	HT1080-NT tox	KB-V1 MDR tox	KB-3-1 cytotox	DT40 TDP1 CPT
CCc1ccc(CNC(=O)c2cc(=O)[nH]c3ccc(S(=O)(=O)N4CCCCC4)cc23)cc1	·	4.8%	·	·	·	-1.6%
Cc1occc1-c1nnc(SCC(=O)NCCc2ccccc2)n1Cc1ccccc1	-10.3%	20.6µM*	-17.9%	?	i	?
CCOc1cc2c(cc1OCC)C(c1c(F)cccc1Cl)CC(=O)N2 (centres undefined)	·	?	·	i	i	?
C=CCn1c(CNc2ccccc2)nnc1SCC(=O)N/N=C/c1ccc(O)cc1O	?	?	?	i	i	18.4µM*
C[C@@]12CCC=C[C@H]1[C@H](c1ccc(F)c(/C=C/c3ccccc3)c1)N(Cc1ccccc1)C2=O	-10.1%	16.4µM*	-18.1%	?	i	?
CC1(C(=O)NS(=O)(=O)c2ccc(F)cc2F)CCN1C(=O)CC(c1ccccc1)c1ccccc1 (centres undefined)	5.1%	?	-13.7%	i	i	?
C/C(=N\NC(=O)c1ccc(F)cc1)c1ccc(N2CCOCC2)cc1	-19.8%	-10.0%	-3.6%	i	i	15.0%
CCCCc1ccc(NC(=O)C(=O)NCCN2CCN(Cc3ccc([N+](=O)[O-])cc3)CC2)cc1	-0.9%	0.731µM*	-0.4%	?	i	3.26µM*
Cc1cc(N2CCCC2)nc2ccc(NC(=S)NCCCN3CCC(C)CC3)cc12	23.1µM*	?	23.1µM*	?	i	?
